Assay results published in PubChem BioAssay AID651813 (National Center for Advancing Translational Sciences (NCATS), 2012).
Screen size: about 2,100 compounds; about 1,100 (52%) were called active. About 27% were inconclusive and are not listed. Calls come from the whole dose curve; as a rule, active = well fitted inhibition curve with a large enough effect; inconclusive = small, poorly fitted or top-dose-only effect; inactive = no such curve, though single readings can be large or run the other way. The set was probably picked from earlier hits. Some of the results follow.

molecular target: DNA dC->dU-editing enzyme APOBEC-3G (Homo sapiens) (UniProt Q9HC16); test: qHTS for inhibitors of Vif-A3G interactions: Cherry picks counterscreen; conditions: HeLa A3G-eYFP + Vif (tagged APOBEC3G with the HIV-1 protein that degrades it), eYFP fluorescence, 24 h;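 note: hits raise yellow fluorescence by blocking Vif-driven A3G-eYFP degradation; nearly all actives have a fitted effect of over 70% in size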;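 for max response: max response given as percent of control signal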
Method in brief: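 HeLa cells stably expressing A3G-eYFP and Vif were treated for 24 h at 37 deg C with compounds at several concentrations; yellow fluorescence (Ex 488 nm, Em 500-530 nm) read by Acumen Explorer, MG132 as positive control.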
Potency is the fitted concentration of half-maximal effect.

Sequence of DNA dC->dU-editing enzyme APOBEC-3G (Homo sapiens) (Q9HC16 whole entry, looked up): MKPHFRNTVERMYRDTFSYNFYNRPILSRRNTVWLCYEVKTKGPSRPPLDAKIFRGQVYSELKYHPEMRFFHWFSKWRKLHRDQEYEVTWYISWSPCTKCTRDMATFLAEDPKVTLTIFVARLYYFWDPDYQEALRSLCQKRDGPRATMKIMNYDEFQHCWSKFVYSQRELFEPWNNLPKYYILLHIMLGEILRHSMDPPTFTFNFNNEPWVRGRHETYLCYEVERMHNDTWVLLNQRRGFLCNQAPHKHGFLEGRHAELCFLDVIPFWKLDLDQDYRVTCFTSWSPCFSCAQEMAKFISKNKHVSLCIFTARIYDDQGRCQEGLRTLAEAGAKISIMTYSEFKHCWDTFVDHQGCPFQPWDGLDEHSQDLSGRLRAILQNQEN

Row | Compound | Potency | max response
1 | COc1ccc2[nH]cc(/C=C/c3cc[n+](C)cc3)c2c1 | 9.2 µM (active) | 
2 | COc1ccc2nc(NC(=O)Nc3ccccc3OC)sc2c1 | 4.44 µM (active) | 
3 | Cc1ccc(/C=N/NC(=O)c2cc(-c3ccccc3)nc3ccccc23)o1 | 19.8 µM (active) | 
4 | CC(=O)c1cccc(NC(=S)N2c3ccccc3CC2C)c1 (centres undefined) |  | 10.2% (inactive)
5 | COc1cc(N2CCCC2)c(OC)cc1/C=C(/C#N)c1ccc(Br)cc1 | 1.64 µM (active) | 
6 | O=Cc1s/c(=N\S(=O)(=O)c2ccccc2)n(CCCCl)c1Cl | 8.2 µM (active) | 
7 | O=C(Oc1ccc(Cl)c2cccnc12)c1ccco1 |  | 17.4% (inactive)
8 | Cc1sc2ncn(CC(=O)NCc3ccccc3)c(=O)c2c1C |  | -26.2% (inactive)
9 | N#Cc1ccc(-c2cccs2)nc1SCc1c(F)cccc1Cl | 1.84 µM (active) | 
10 | Cc1ccc(C(=O)O)cc1Nc1nc2ccccc2n2nnnc12 |  | -28% (inactive)
11 | CCCCN(CCC(=O)O)c1ccc(/C=C/c2ccnc3ccccc23)cc1 | 18.4 µM (active) | 
12 | CCCOc1ccc(C(=O)Nc2cccc(NC(=O)c3ccc(Cl)cc3Cl)c2)cc1 | 16.4 µM (active) | 
13 | O=C(NC(=S)Nc1ccccc1N1CCCCC1)c1ccccc1 |  | 8.17% (inactive)
14 | COc1ccc(/C=C/C=C2\NC(=S)NC2=O)cc1 |  | -11.7% (inactive)
15 | COCCNC(=S)NN=C1CCCCCC1 |  | 0.0981% (inactive)
16 | CCN(CC)c1ccc2c(c1)OC(N)=C(C#N)C2c1cccnc1 (centres undefined) | 15.8 µM (active) | 
17 | CCCCCn1c(=O)[nH]c2cc(C(=O)Nc3cc(OC)cc(OC)c3)ccc2c1=O |  | -23.9% (inactive)
18 | Cc1cc(C(=O)N/N=C/c2ccc(C)o2)c2ccccc2n1 | 4.98 µM (active) | 
19 | CC[n+]1ccc(/C=C/c2c[nH]c3ccccc23)cc1 | 9.2 µM (active) | 
20 | CSc1ccc(C2NC(=O)c3ccccc3N2)cc1 (centres undefined) | 11.2 µM (active) | 

Row | Compound | Potency | max response
21 | CN(C)c1ccc(/C=N/N(CCO)C2=NS(=O)(=O)c3ccccc32)cc1 |  | -24.9% (inactive)
22 | COc1cccc(-c2cnc3c(NC=O)cc(-c4cc(OC)c(OC)c(OC)c4)cn23)c1 | 9.94 µM (active) | 
23 | COc1ccc2oc(=O)c(-c3nc4ccccc4o3)cc2c1 | 10.3 µM (active) | 
24 | COC(=O)c1cc(NC(=O)c2ccccc2)c(=O)oc1/C=C/Nc1ccc(Oc2ccccc2)cc1 |  | 11.8% (inactive)
25 | COc1ccc(NC(=O)/C(C#N)=C/C=C/c2ccco2)cc1 | 11.2 µM (active) | 
26 | Cc1cccc(N2CCN(C(=O)c3ccncc3)CC2)c1C | 12.5 µM (active) | 
27 | COc1cc(C(=O)Nc2ccc(C)cc2)c2ccccc2n1 | 2.5 µM (active) | 
28 | COC(=O)c1ccc(NC(=O)CC2Nc3cc(C)c(C)cc3NC2=O)cc1 (centres undefined) | 20.6 µM (active) | 
29 | CC[n+]1c(C=C2C=C(C)OC(C)=C2)sc2ccccc21 | 4.11 µM (active) | 
30 | CN(C)c1ccc(C2C=C(c3ccc(Cl)cc3OC(F)F)Nc3ncnn32)cc1 (centres undefined) | 15.8 µM (active) | 
31 | CN(C)c1ccc(/C=C/c2cc[n+](C)cc2)cc1 | 12.5 µM (active) | 
32 | O=C(N/N=C/c1cccc2ccccc12)c1cc2ccccc2o1 | 9.94 µM (active) | 
33 | Cc1ccc(N2C(=O)c3cccc4c(N5CCN(C)CC5)ccc(c34)C2=O)c2cccnc12 | 15.8 µM (active) | 
34 | COc1ccc(OC)c(NS(=O)(=O)c2ccc(Cl)s2)c1 | 12.5 µM (active) | 
35 | CCSc1ncc(Cl)c(C(=O)N2CCN(c3ccccc3OC)CC2)n1 | 4.61 µM (active) | 
36 | Cc1cc(-n2c(SCC(=O)Nc3ccc(Br)cc3)nc3n[nH]c(C)c3c2=N)ccc1Cl |  | -13.3% (inactive)
37 | CCOc1cc(S(=O)(=O)NCc2ccc(OC)cc2)c(OCC)cc1-n1cnnn1 | 8.86 µM (active) | 
38 | CCN(CC(=O)Nc1ccccc1-c1ccccc1)Cc1nc2ccccc2c(=O)[nH]1 | 12.5 µM (active) | 
39 | C=CCN1C(=O)/C(=C2/Sc3ccc(OC)cc3N2CC)SC1=S | 11.6 µM (active) | 
40 | CC(C)(C)c1ccc(OCC(=O)Nc2ccc3c4c(cccc24)C(=O)NC3=O)cc1 |  | 43.9% (inactive)

Row | Compound | Potency | max response
41 | COc1ccc2c(c1)N(C)/C(=C/c1cccc[n+]1C)S2 | 17.7 µM (active) | 
42 | Cc1cccc(N2CCN(C(=O)c3cccc(N4CCCC4=O)c3)C(C)C2)c1 (centres undefined) | 14 µM (active) | 
43 | COc1ccccc1CCC(=O)Nc1ccc2c(c1)c(=O)n(C)n2-c1cccs1 | 3.53 µM (active) | 
44 | Cc1ccc(-c2nc(C=Nc3ccc(O)cc3)c(O)o2)cc1 |  | -18.6% (inactive)
45 | COc1ccc(COc2cc(-c3cccc(OC)c3)nc3ccc(NC(=O)c4ccc(OC)cc4)cc23)cc1 | 3.53 µM (active) | 
46 | CN(C)c1ccc(Nc2nc3ccccc3n3nnnc23)cc1 |  | -13.6% (inactive)
47 | N#CC1=C2SCC(O)(c3ccccc3)N2C(=O)CC1c1ccccc1 (centres undefined) | 5.59 µM (active) | 
48 | O=C1OCC2=C1C(c1ccc3c(c1)OCO3)c1cc3c(cc1O2)OCO3 (centres undefined) | 2.23 µM (active) | 
49 | Fc1ccc2nc3[nH]c4ccccc4c3nc2c1 | 0.396 µM (active) | 
50 | COc1ccccc1N=C1NC(=O)/C(=C/c2ccc(N(C)C)cc2)S1 |  | 38.1% (inactive)
51 | O=C(COC(=O)C12CC3CC(CC(Cl)(C3)C1)C2)N1CCCCC1 |  | -19.2% (inactive)
52 | COc1ccc(/C=N/NC(=O)c2cc3c(OC)ccc(OC)c3[nH]2)cc1O | 4.44 µM (active) | 
53 | CN(C)c1ccc(C=Cc2nccc3ccccc23)cc1 | 14 µM (active) | 
54 | Nc1c(C(=O)c2ccccc2)sc2nsc(SCCN3CCCC3)c12 | 14 µM (active) | 
55 | COc1ccc(-c2[nH]ncc2N=Nc2ccccc2)cc1 | 8.86 µM (active) | 
56 | ClCc1nc2ccccc2n1Cc1ccccc1 | 20.6 µM (active) | 
57 | Cc1noc(C)c1COc1ccc(C(=O)NNC(=O)c2ccccc2F)cc1 | 8.86 µM (active) | 
58 | CCC(=O)NC(=S)Nc1cccc(Cl)c1N1CCCC1 |  | -18% (inactive)
59 | C=CCOC(=O)C1=C(C)Nc2nnnn2C1c1cccs1 (centres undefined) |  | -7.35% (inactive)
